# Source: the supplement of paper PMC4894684
# Counter-ions that a name gives are not always drawn. ± gives the standard deviation of the averaged measurements.
# System: Toxoplasma gondii RH (in HFF)
# Experiment: parasite growth relative to the screen mean (all compounds = 100%); higher = less inhibition of parasite growth
# Settings: 5 µM; 72 h; oxygen 21 %
# In short: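 Values give growth relative to the screen mean. The screen mean (all compounds) is set at 100%, and two screens were averaged. Compounds at 5 µM final were placed on confluent human foreskin fibroblasts, which were infected within 2 h with RH β-Gal–GFP Toxoplasma (MOI 1:5) and kept 72 h at 21% O2 before a CPRG β-Gal readout against in-plate standard curves.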
row,Structure (SMILES),parasite growth [%]
1,CC(C)Oc1cccc(-n2c(CCc3c[nH]c4ccc(Br)cc34)nc3ccccc3c2=O)c1,55.84 ± 0.023
2,CC12CC3CC(C)(C1)CC(N)(C3)C2 [Memantine hydrochloride],123 ± 4.8
3,COc1ccc(-c2ccc(=N)n(CCCC(=O)O)n2)cc1,133 ± 26
4,CNC(=O)[C@@H](Cc1ccccc1)N(C)C(=O)[C@@H](Cc1ccc2ccccc2c1)N(C)C(=O)/C=C/CC(C)(C)N [Tabimorelin],135 ± 20
5,CCc1ccc2c(-c3cccc(Cl)c3)nc(=O)n(CC)c2n1,152 ± 17
6,O=C(Nc1ccc(C(F)(F)F)cn1)N1CCN(c2ncccc2C(F)(F)F)CC1,135 ± 6.2
7,CSc1cc2c(cc1C(F)(F)F)N(C(=O)Nc1cccnc1)CC2,122 ± 30
8,CC(C)NC[C@H](O)COc1cccc2[nH]ccc12 [(S)-(-)-Pindolol],127 ± 20
9,Fc1ccc(C(c2ccc(F)cc2)N2CCN(C/C=C/c3ccccc3)CC2)cc1 [Flunarizine dihydrochloride],56.3 ± 12
10,CC(C)(Oc1ccc(Cl)cc1)C(=O)O [Clofibric acid],127 ± 43
11,C#CCN1C(C)=C(C(=O)OC)C(c2cccc([N+](=O)[O-])c2)C(C(=O)OCC)=C1C (stereo not drawn),157 ± 2.2
12,Cc1cccc(C#Cc2ccccc2)n1 [MPEP hydrochloride],101 ± 37
13,O=c1cc(-c2ccccc2)oc2cc(O)c(O)c(O)c12 [Baicalein],173 ± 30
14,CCCCCCCCCCCCCCCC(=O)C(F)(F)F,108 ± 7.6
15,CC[C@H](C)C(=O)O[C@H]1C[C@@H](C)C=C2C=C[C@H](C)[C@H](CC[C@@H]3C[C@@H](O)CC(=O)O3)[C@H]21 [Lovastatin],128 ± 17
16,O=C1NC(=O)c2cc(Nc3ccccc3)c(Nc3ccccc3)cc21,176 ± 43
17,CCN1CCC[C@H]1CNC(=O)c1c(OC)ccc(Br)c1OC [Remoxipride hydrochloride],113 ± 3.8
18,CCC1(c2ccccc2)C(=O)NCNC1=O [Primidone],113 ± 18
19,c1ccc(C(NCCNC(c2ccccc2)c2ccccc2)c2ccccc2)cc1 [AMN 082 dihydrochloride],35.1 ± 15

row,Structure (SMILES),parasite growth [%]
1,C=CCn1c(=O)n([C@@H]2O[C@H](CO)[C@@H](O)[C@H]2O)c2nc(N)[nH]c(=O)c21,116 ± 8.2
2,CCCCc1nc2ccn(Cc3cccs3)c(=O)c2n1Cc1ccc(-c2ccccc2-c2nn[nH]n2)cc1,104 ± 12
3,CS(=O)(=O)Nc1ccc([N+](=O)[O-])cc1Oc1ccccc1 [Nimesulide],98.5 ± 4.5
4,CCN1CCC[C@H]1CNC(=O)c1cc(S(N)(=O)=O)ccc1OC [(S)-(-)-Sulpiride],93.2 ± 3.8
5,O=C(O)CC/C=C\C[C@H]1CO[C@@H](c2ccccc2Cl)O[C@H]1c1ccccc1O,79.02 ± 0.65
6,COc1ccc2c(c1)c(CC(=O)O)c(C)n2C(=O)c1ccc(Cl)cc1 [Indomethacin],150 ± 30
7,CCC(=O)OCN1C(=O)C=CC1=O,124 ± 12
8,COC(=O)C1=C(C)NC(C)=C(C(=O)OC(C)C)C1c1cccc2nonc12 (stereo not drawn) [Isradipine],43.3 ± 5.6
9,CCCCCS(=O)(=O)CCCCCCCCCCn1c(-c2ccc(O)cc2)c(C)c2cc(O)ccc21,132 ± 30
10,Clc1ccc(-c2nc3sccn3c2/C=N/OCc2ccc(Cl)c(Cl)c2)cc1,110 ± 8.4
11,COc1ccc(-c2oc3cc(OC)ccc3c2C(=O)c2ccc(C#N)cc2)cc1,81.1 ± 22
12,C[C@@H]1C[C@H]2[C@@H]3CCC4=CC(=O)C=C[C@]4(C)[C@@]3(F)[C@@H](O)C[C@]2(C)[C@@]1(O)C(=O)CO [Dexamethasone],141 ± 12
13,CCCCCCCCCCC[C@@H](C[C@@H]1OC(=O)[C@H]1CCCCCC)OC(=O)[C@H](CC(C)C)NC=O [Orlistat],< 0
14,Nc1c(S(=O)(=O)O)cc(Nc2cccc3ccccc23)c2c1C(=O)c1ccccc1C2=O,172 ± 11
15,OCc1cc(C(O)CNCCCCCCOCCCCc2ccccc2)ccc1O (stereo not drawn) [Salmeterol],14.4 ± 11
16,CCCn1c(=O)c(C)cn2nc(N)nc12,145 ± 2.1
17,Oc1ccc(-c2nc(-c3ccc(F)cc3)c(-c3ccncc3)[nH]2)cc1,< 0
18,c1ccc(N2CCN(CCCOc3ccc4c(c3)OCO4)CC2)cc1 [BP 554 maleate],127 ± 0.98
19,CC[N+](CC)(CC)CCOc1ccc(/C=C/c2ccccc2)cc1,99.2 ± 19
